Measured values taken from PubChem BioAssay AID1347416 (National Center for Advancing Translational Sciences (NCATS), 2020).
Screen size: about 4,100 compounds; about 1,600 (39%) were called active. Inconclusive results (about 25%) are left out. The list shows a part of the results. Values without a mark were called inactive. Calls follow the shape of the dose curve; as a rule, active = well fitted inhibition curve with a large enough effect; inconclusive = small, poorly fitted or top-dose-only effect; inactive = no such curve, though single readings can be large or run the other way.

Test: qHTS Validation assay for Inhibitors of Plasmodium falciparum Dd2 growth in vitro; also: nearly all actives have a fitted effect of over 70% in size
Details: P. falciparum Dd2 in RBCs, SYBR Green growth, 72 h; series mostly up to 28.7 µM; activity change, negative = inhibition: at the top concentration
Procedure, shortened: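 P. falciparum Dd2-infected red blood cells (2.5% hematocrit, 0.3% parasitemia) grown 72 h at 37 °C under 5% O2 with compounds in a titration, 29 uM to 0.5 nM final. Growth read as SYBR Green-1 fluorescence after ~16 h lysis; artesunate 300 nM as positive control.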
% is scaled to controls: 0 for no effect and ±100 for the full control effect; potency is read from the fitted curve at half-maximal effect.

Row | SMILES | activity change, negative = inhibition | Potency
1 | CCN(CC)c1cc(C)c2cc(NC(=O)/C=C/c3cc(OC)c(OC)c(OC)c3)ccc2n1 |  | 4.73 µM (active)
2 | CC(=O)NCCNC[C@@H]1C=C(C)[C@H](Cc2nnc(-c3ccccc3)o2)C[C@H]1C(C)C |  | 17.2 µM (active)
3 | CN(CC1CCOCC1)C(=O)c1cccc(Cl)c1 | 17.8% | 
4 | Cc1cccc(N2CCN(C(=O)CCc3nnc4n(CC(C)C)c(=O)c5ccccc5n34)CC2)c1C |  | 3.35 µM (active)
5 | Cc1ccc(Oc2ccc(NC(=O)c3ccco3)cc2)cc1 |  | 10.6 µM (active)
6 | COc1ccc(-c2noc(-c3cccn3CC(=O)Nc3cc(C)ccc3C)n2)cc1F | -19.7% | 
7 | CC(C)CNC(=O)c1nc(-c2ccc(Cl)cc2)c2cnccn12 |  | 8.63 µM (active)
8 | CC12CC3CC(C)(C1)CC(Nc1nc(N4CCOCC4)nc4ccccc14)(C3)C2 |  | 9.44 µM (active)
9 | COc1ccc(-c2noc([C@@H]3CCCN3C(=O)Cc3ccccc3Cl)n2)cc1 | -6.35% | 
10 | COc1ccc(-c2noc(-c3cccn3CC(=O)N(C)c3ccc(F)cc3)n2)cc1F | -29.9% | 
11 | CCOC(=O)C1CCN(C(=O)CSc2nc(N)cc(=O)[nH]2)CC1 | 21.4% | 
12 | COC[C@@H]1CN(c2cnccn2)C[C@H]1C(=O)Nc1ccc(OC)nc1 | 17.9% | 
13 | O=C(C1CCC1)N1CCCCCC1c1nnc(-c2ccccc2)o1 (stereo unspecified) | -20.8% | 
14 | COc1ccc(Cl)cc1NC(=O)c1sc(-n2nc(C)c(Cc3ccccc3)c2C)nc1C | 28.8% | 
15 | C=CCOC(=O)C1=C[C@@H](c2ccc(C(F)(F)F)cc2)[C@H](CCCO)[C@@H](OCC)O1 |  | 7.5 µM (active)
16 | Cc1cc[n+](CC(=O)Nc2cccc(C)c2)cc1 | 28.2% | 
17 | O=C(C1CCCCC1)N1CCN(C2CCN(Cc3cccnc3)C2=O)CC1 (stereo unspecified) | -19.1% | 
18 | CC(C)CCN(CCC(C)C)CC(O)Cn1c2ccccc2c(=O)c2ccccc21 (stereo unspecified) |  | 1.88 µM (active)
19 | COc1ccccc1CC(=O)N1CCC(n2cc(-c3nc(C)no3)nn2)CC1 | 1.69% | 
20 | CCOC(=O)c1c(C)oc2nc(C)nc(Nc3ccc(C)c(Cl)c3)c12 | 0.853% | 
21 | COCCN1C(=O)CCc2cc(NC(=O)c3ccc4c(c3)OCO4)ccc21 | -9.58% | 
22 | Cc1ccccc1Nc1nc(-c2cccnc2)cs1 |  | 9.44 µM (active)
23 | Cc1cnc(C(=O)N[C@@H]2CCC[C@@H]2C(=O)N2CCC(Cc3ccccc3)CC2)cn1 | -11.4% | 

Row | SMILES | activity change, negative = inhibition | Potency
24 | COc1ccc(C(=O)N2CCC3(CC2)COc2ccccc2CN3)cc1 |  | 10.6 µM (active)
25 | CCOc1ccc(-c2cc3c(=O)n(CCNC(=O)c4cccc(C#N)c4)ccn3n2)cc1 | -6.7% | 
26 | CCN(c1ccccc1)S(=O)(=O)c1cc(Br)cc2c1N(C(=O)C1CC1)CC2 |  | 2.99 µM (active)
27 | COCCn1cnc2ccc(Nc3ccc(C(F)(F)F)cc3)nc2c1=O | 9.07% [at 43.1 µM] | 
28 | CCc1noc(-c2cn(C3CCCN(C(=O)c4ccc5c(c4)OCO5)C3)nn2)n1 (stereo unspecified) | -13.6% | 
29 | Cc1cccc(NC(=O)Cn2cnc(S(=O)(=O)N3CCCC3)c2)c1C | -9.65% | 
30 | O=C(c1cccs1)N1CCC(n2cc(-c3nc(-c4ccccc4)no3)nn2)CC1 | -8.44% | 
31 | CC(C)c1cccc(NC(=O)c2ccc(CN3C(=O)NC4(CCOCC4)C3=O)cc2)c1 | -0.362% | 
32 | O=C1NC2(CCN(C(=O)c3ccc(C(F)(F)F)cc3)CC2)COc2ccccc21 |  | 8.41 µM (active)
33 | N#Cc1ccc(C23CC4CC(CC(C4)C2)C3)[nH]c1=O | 23.7% | 
34 | CC(NC(=O)Cn1c(-c2cccs2)cc2cc(F)ccc21)c1ccccc1 (stereo unspecified) |  | 2.66 µM (active)
35 | N#Cc1ccc(CN2CCc3n[nH]c(=O)n3CC2)cc1 | 18% | 
36 | CC1CC(C)CN(C(=O)CNC(=O)c2sc3ccccc3c2Cl)C1 (stereo unspecified) | -21.5% | 
37 | COc1ccc(-c2cc(=O)oc3c4c(ccc23)OCN(Cc2ccccc2)C4)cc1 |  | 2.99 µM (active)
38 | OC(CN1CCC(Cc2ccc(F)cc2)CC1)c1ccc(Cl)cc1 (stereo unspecified) | -97.7% | 
39 | Cc1noc(C)c1-c1cc2c(cc(C)n2CCN(C)C)c(Nc2ccn(C)n2)n1 |  | 13.7 µM (active)
40 | CCc1ccc2c(c1)cc(CN(C(=S)Nc1cccc(C)c1)C1CC1)c1nnnn12 |  | 3.35 µM (active)
41 | C/C(=N\Nc1ncnc2sc(C)c(C)c12)c1ccccn1 |  | 1.33 µM (active)
42 | O=C1NC(=NC2CCCCC2)C2(CCCN([S+](=O)([O-])c3ccccc3)C2)N1c1cccnc1 (stereo unspecified) | -14.7% | 
43 | CCOc1ccc(NC(=O)c2cnn3c2NC(c2cccc(OC)c2)=CC3c2ccccc2)cc1 (stereo unspecified) |  | 4.73 µM (active)
44 | CCOc1ccccc1CN1CCCN(Cc2ccncc2)C(c2ccccc2)CC(=O)NCC1 (stereo unspecified) |  | 6.68 µM (active)
45 | COc1ccc(N(CC(=O)NCc2ccncc2)S(=O)(=O)c2ccc(C)c([N+](=O)[O-])c2)cc1 | 24.8% | 
46 | CCOC(=O)c1ccc(Nc2nnc(C(C)(C)C)c(=O)[nH]2)cc1 |  | 13.3 µM (active)
